Assay outcomes (PubChem)
This is a sample that favours compounds with a hit; in the whole collection about 8.3% have one here.
SW480 rereplic: induces DNA re-replication in SW480 colon adenocarcinoma cells; SW480 DNA re-replication, Hoechst DNA content imaging, 48 h; Potency, µM (series often up to 46.1 µM), actives largely listed as activators; actives 1.8% (n = 340,000); AID 624297; also: nearly all actives have a fitted effect of over 55% in size
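Per well, 250 cells were exposed to pinned compound for 48 hr. Nuclear DNA was visualised with Hoechst (40 min, 37 C) and total object intensity recorded by fluorescence scanning.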
MCF10A rerep: DNA re-replication induction in MCF 10a cells; Potency, µM (top dose mostly 46.1 µM), most hits filed as activators; MCF 10A DNA re-replication, Hoechst nuclear intensity, 48 h; actives 2.9% (n = 350,000); also: nearly all actives have a fitted effect of over 50% in size
RORgamma inh: ROR gamma (mouse) transcription inhibition. Drosophila S2 Gal4-RORgamma UAS-luciferase reporter, 20 h. Potency, µM (doses to about 53.6 µM), most hits filed as inhibitors. P51450. actives 5.4% (n = 310,000); also: nearly all actives have a fitted effect of over 60% in size
Target sequence (P51450 whole entry, looked up, the tested form may be a part): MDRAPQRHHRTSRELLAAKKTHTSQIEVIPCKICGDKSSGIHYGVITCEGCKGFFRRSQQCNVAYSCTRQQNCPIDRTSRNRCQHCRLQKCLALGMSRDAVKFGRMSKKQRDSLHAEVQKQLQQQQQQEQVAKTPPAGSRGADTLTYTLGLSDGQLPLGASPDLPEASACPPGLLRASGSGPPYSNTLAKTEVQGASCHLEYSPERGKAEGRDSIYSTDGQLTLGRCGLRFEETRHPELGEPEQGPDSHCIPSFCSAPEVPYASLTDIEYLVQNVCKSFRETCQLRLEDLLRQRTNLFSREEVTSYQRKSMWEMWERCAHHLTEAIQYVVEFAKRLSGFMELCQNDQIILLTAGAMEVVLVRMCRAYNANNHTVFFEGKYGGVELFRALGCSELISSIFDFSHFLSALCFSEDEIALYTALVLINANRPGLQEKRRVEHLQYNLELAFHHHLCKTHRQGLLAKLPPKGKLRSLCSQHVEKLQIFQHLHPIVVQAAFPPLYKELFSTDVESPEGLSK
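A Gal4/UAS one-hybrid system in insect cells: metallothionein-promoter Gal4–ROR gamma fusion plus Photinus luciferase reporter. Copper sulfate 700 uM final, 20 hr ambient incubation, luminescent detection after 10 min with reagent.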
Giardia kill: kills Giardia lamblia; actives 0.15% (n = 340,000); activity change, % at 7.66 µM, hits read low; Giardia lamblia trophozoite viability; AID 540267; in the data active = activity change below about -80%; inconclusive = between about -30% and that limit;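 also: parasites exposed to compound for two days anaerobically before the ATP read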
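Each well holds 100 Giardia trophozoites and compound. After two days (48 hrs) at 37 deg C in anaerobic conditions, ATP is quantified by luminescence.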
Gal4-VP16 FLuc: Gal4-VP16 reporter inhibition counter-screen | Potency, µM (doses to about 53.6 µM), hits mostly inhibitors | AID 2546 | Drosophila S2 Gal4-VP16 UAS-luciferase, luminescence, 20 h | actives 3.5% (n = 310,000);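 also: Gal4-VP16 expression switched on by copper sulfate through the metallothionein promoter; nearly all actives have a fitted effect of over 50% in size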
Chronic BCR inh: inhibitors of chronic active B-cell receptor signaling | ABC-DLBCL IkBa-CBG/CBR reporter, luminescence ratio, 4 h | Potency, µM (series often up to 46.1 µM), hits mostly inhibitors | actives 0.05% (n = 340,000) | AID 493014; active = well fitted inhibition curve with a large enough effect in the signal ratio, with a control signal flat, not every such curve was filed as active; inconclusive = small, poorly fitted or top-dose-only effect, or effect the other way, or a change in a side signal; the % refers to the signal ratio
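TMD8 human ABC-DLBCL cells with doxycycline-inducible IκBα–green luciferase fusion and unfused red luciferase, in 0.5% FBS medium; compounds up to 46 uM, 4 h at 37C. Green/red luminescence ratio, filter-overlap corrected, fitted to concentration-response curves.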
A number is an active result; – = inactive; ? = inconclusive; · = no result given; [ ] = another dose, or the depositor's remark. Unless noted, calls follow the shape of the dose curve; as a rule, active = well fitted curve in the direction sought with a large enough effect; inconclusive = small, poorly fitted or top-dose-only effect, or another doubt; inactive = no such curve, though single readings can be large; an effect the other way counts as inactive or inconclusive.

SMILES	SW480 rereplic	MCF10A rerep	RORgamma inh	Giardia kill	Gal4-VP16 FLuc	Chronic BCR inh
O=C(Nc1cccc2ncccc12)c1ccc(OCc2ccccc2)cc1	–	1.5µM	–	–	–	–
Cc1cc(C)n(-c2nc(C)nc(NCc3ccccc3)n2)n1	–	–	1.6µM	–	5.6µM	?
COc1ccccc1NC(=S)NCCSc1ccc(Cl)cc1	?	–	18µM	–	?	?
COc1ccc(CCc2ccnc3ccccc23)cc1	–	–	·	–	·	·
O=C1C=C(c2ccccc2)CC(c2cccs2)C1n1cnc([N+](=O)[O-])c1 (centres undefined)	–	–	–	–	–	–
CC(O)c1nc2ccccc2n1CC(=O)Nc1ccc(F)cc1Cl (centres undefined)	–	–	–	–	–	–
O=C(CS(=O)(=O)c1ccccc1)Nc1ncc([N+](=O)[O-])s1	–	–	–	?	–	?
O=C(c1ccccc1)n1c(=S)nc2ccccn21	–	–	?	–	?	?
CCN(CC(=O)Nc1c(F)cccc1F)C(=O)C1CCCN(C(=O)c2ccc(Cl)cc2)C1 (centres undefined)	–	–	10µM	–	11µM	–
CC(=O)Nc1ccc(NC(=O)CNS(=O)(=O)c2ccc(C)cc2)cc1	–	–	10µM	–	?	–
CCCCNc1ncnc2c1cnn2Cc1ccc(Cl)cc1	?	?	–	?	–	?
O=C(C1CC1)N1CCC(C(O)(c2ccccc2)c2ccccc2)CC1	–	–	–	–	–	–
Cc1cccn2c(=O)c3cc(C(=O)NC(C)c4ccccc4)c(=N)n(CCCn4ccnc4)c3nc12 (centres undefined)	16µM	21µM	–	–	–	–
COc1ccc(CNC(=O)C(C#N)c2nc3ccccc3nc2N2CCCC2)cc1 (centres undefined)	?	12µM	–	–	–	?
COc1ccc(OC)c(C2=NOC(C(=O)NCc3ccco3)C2)c1 (centres undefined)	?	13µM	–	–	–	?
COc1cc(C=CC(=O)c2cc(OC)c(OC)c(OC)c2)cc(OC)c1OC	?	13µM	·	–	·	·
O=C(CCCN1C(=O)/C(=C/c2ccc(F)cc2)SC1=S)NCCCn1ccnc1	–	21µM	8.9µM	–	?	?
C/C=C/C(=O)OCC(=O)Nc1ccc(SC(F)F)cc1	–	–	?	–	–	–
CCCn1nc(NC(=O)C2CCCO2)c2cc3cccc(C)c3nc21 (centres undefined)	2.06µM	?	–	–	–	?
Cc1cc(C)nc(SCCn2c(N3CCOCC3)nc3c2c(=O)[nH]c(=O)n3C)n1	–	–[9.22 µM]	–	–	–	?
O=C(c1ccccc1)c1nn(-c2ccccc2)c2nnc(Cc3ccccc3)c(=O)n12	18.4µM	23.1µM	–	–	–	–
Cc1ccc2nc(-c3ccccn3)c(NC3CCCC3)n2c1	16µM	?	–	–	–	–
CCN1C(=NCCCCO)N[C@@H](c2ccccc2)C(C(=O)OC)=C1C	·	·	–	·	–	–
CS(=O)(=O)CCC(C(=O)Nc1ccc2c(c1)OCO2)N1Cc2ccccc2C1=O (centres undefined)	–	–	–	–	–	–
COc1cccc(N=Nc2c(N)[nH]n3c(=O)c4c(nc23)CCCC4)c1	–	–	–	–	–	?
O=C(c1ccncc1)N1CCN(S(=O)(=O)c2cccc(Cl)c2)CC1	–	–	·	–	·	–
COC(=O)C(=Cc1ccccc1[N+](=O)[O-])C(=O)OC	?	23µM	?	–	–	?
CNc1ncc(-c2nnnn2-c2ccccc2)c(-c2ccccc2)n1	15µM	?	–	–	–	–
O=C(NC(=S)Nc1ccc2c(c1)OCCO2)c1ccc(F)cc1Cl	–	–	11.2µM	?	?	?
CCN(CC(=O)Nc1ccccc1OC)CC(=O)Nc1ccccc1C(F)(F)F	?	?	–	–	–	–
